“And” between values parts separate entries of the source, which are not always exact repeats. Equal values may be shown once. Inconclusive results are not listed. Some structures have more than one record in an assay (separate samples or runs), and their calls can disagree. The source made the active and inactive calls. Unless noted, calls follow the shape of the dose curve; as a rule, active = well fitted curve in the direction sought with a large enough effect in the repeat runs; inconclusive = weak or mixed curves; inactive = no such curve, though single readings can be large; an effect the other way counts as inactive or inconclusive.
Legend:
[1] = target: Aryl hydrocarbon receptor (Homo sapiens) (UniProt P35869); experiment: qHTS assay to identify small molecule that activate the aryl hydrocarbon receptor (AhR) signaling pathway (AID 743085); also: nearly all actives have a fitted effect of over 15% in size; also: potency is read from the fitted curve at half-maximal effect;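 as to activation: HG2L7.5c1 human HepG2 liver cells with stably integrated DRE-driven firefly reporter; series mostly up to about 70 µM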
In short: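 Steps: seed HepG2-AhR-luc cells; allow 5 h at 37C; pin-transfer test compound or vehicle; incubate 24 h at 37C; add viability dye (30 min, 37C) and read fluorescence; add luciferase substrate (30 min, RT) and read luminescence.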

[2] = qHTS assay to identify small molecule that activate the aryl hydrocarbon receptor (AhR) signaling pathway - cell viability counter screen (AID 743086); also: nearly all actives have a fitted effect of over 45% in size; also: potency is read from the fitted curve at half-maximal effect
In short: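 HepG2-AhR-luc (HG2L7.5c1) cells, 4000/well, were preincubated 5 h at 37C, exposed to compound in qHTS format for 24 hr at 37C, then given CellTiter-Fluor for 30 min; viability was read as fluorescence in the reporter wells.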

[3] = target: Peroxisome proliferator-activated receptor gamma (Homo sapiens) (UniProt P37231); experiment: qHTS assay to identify small molecule agonists of the peroxisome proliferator-activated receptor gamma (PPARg) signaling pathway (AID 743094; active = well fitted activation curve with a large enough effect in the signal ratio in the repeat runs, not every such curve was filed as active; the % refers to the signal ratio)
In short: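 Agonism was assessed in a beta-lactamase reporter system, HEK293H cells with a stably integrated UAS-bla construct under PPARg control; the 17 h treatment at 37C preceded a 1 h room-temperature FRET substrate read.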

[4] = qHTS assay to identify small molecule antagonists of the peroxisome proliferator-activated receptor gamma (PPARg) signaling pathway - cell viability counter screen (AID 743194); conditions: Potency: co-treated with 50 nM rosiglitazone; also: nearly all actives have a fitted effect of over 55% in size; also: potency is read from the fitted curve at half-maximal effect
In short: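 PPARg-UAS-bla HEK293H cells were plated, rested 5 h at 37 C, then treated with compounds plus rosiglitazone (50 nM final) for 17 h at 37 C; viability was then read by CellTiter-Glo luminescence after 30 min at room temperature.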

[5] = qHTS assay for small molecule agonists of the antioxidant response element (ARE) signaling pathway (AID 743202; active = well fitted activation curve with a large enough effect in the signal ratio in the repeat runs, not every such curve was filed as active; the % refers to the signal ratio; also: potency is read from the fitted curve at half-maximal effect)
In short: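 Following a 16 h, 37 C exposure of reporter HepG2 cells (ARE-driven beta-lactamase, 2,000 cells/well) to compounds, FRET substrate was applied for 2 h at room temperature and fluorescence intensity recorded.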

[6] = qHTS assay for small molecule agonists of the antioxidant response element (ARE) signaling pathway - cell viability counter screen (AID 743203; calls by dose curve; also: nearly all actives have a fitted effect of over 55% in size; also: potency is read from the fitted curve at half-maximal effect)
In short: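 ATP content via CellTiter-Glo luminescence served as the viability measure. Cells: ARE-bla HepG2, 2,000 per well. Exposure: 16 hrs, 37C/5% CO2.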

[7] = qHTS assay for small molecule activators of the heat shock response signaling pathway - cell viability counter screen (AID 743209); also: nearly all actives have a fitted effect of over 50% in size
In short: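 Compounds dissolved in DMSO were added to overnight-plated HSE-bla HeLa cells and left 5 h at 37 C. Cell viability was quantified by luminescence using CellTiter-Glo.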

[8] = qHTS assay for small molecule activators of the heat shock response signaling pathway (AID 743210; active = well fitted activation curve with a large enough effect in the signal ratio in the repeat runs, with a control signal flat, not every such curve was filed as active; the % refers to the signal ratio; also: potency is read from the fitted curve at half-maximal effect; as to activation: series mostly up to about 63 µM)
In short: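 Heat shock element–beta-lactamase HeLa reporter cells; qHTS with compounds for 5 h at 37 C; detection by FRET substrate fluorescence after 2.5 h at RT.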

[9] = qHTS assay to identify small molecule agonists of the peroxisome proliferator-activated receptor delta (PPARd) signaling pathway - cell viability counter screen (AID 743211); also: nearly all actives have a fitted effect of over 55% in size; also: potency is read from the fitted curve at half-maximal effect
In short: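 Viability of GeneBLAzer PPARd UAS-bla HEK293H cells was assessed after 17 h compound incubation at 37C, using CellTiter-Glo reagent added after the reporter read and luminescence recorded 30 min later.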

[10] = target: Bile acid receptor (Homo sapiens) (UniProt Q96RI1); experiment: qHTS assay to identify small molecule antagonists of the farnesoid-X-receptor (FXR) signaling pathway (AID 743217; active = well fitted inhibition curve with a large enough effect in the signal ratio in the repeat runs, not every such curve was filed as active; the % refers to the signal ratio)
In short: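 Test compounds are pin-transferred onto FXR-bla HEK 293T cells, then chenodeoxycholic acid is added at 50 uM final. After 16 h at 37 °C, LiveBLAzer B/G substrate is applied for 2 h at room temperature and fluorescence read.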

[11] = target: Bile acid receptor (Homo sapiens) (UniProt Q96RI1); experiment: qHTS assay to identify small molecule agonists of the farnesoid-X-receptor (FXR) signaling pathway (AID 743220; active = well fitted activation curve with a large enough effect in the signal ratio in the repeat runs, not every such curve was filed as active; the % refers to the signal ratio)
In short: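 FXR-UAS-bla HEK 293T cells carrying a UAS-driven beta-lactamase reporter were plated for 5 h at 37C/5% CO2, then exposed to DMSO-dissolved Tox21 10K compounds for 16 h at 37C. A LiveBLAzer B/G FRET substrate was loaded for 2 h at room temperature before fluorescence reading.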

[12] = qHTS assay to identify small molecule antagonists of the farnesoid-X-receptor (FXR) signaling pathway - cell viability counter screen (AID 743221; active = well fitted cell-killing curve with a large enough effect in the repeat runs, not every such curve was filed as active; also: nearly all actives have a fitted effect of over 50% in size; also: potency is read from the fitted curve at half-maximal effect)
In short: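 Quantitative HTS of the Tox21 10K library run in parallel with the beta-lactamase reporter read. HEK 293T cells carrying a UAS-driven bla reporter got compound and 50 uM CDCA (final) for 16 h; ATP-based luminescence followed.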

[13] = target: Vitamin D3 receptor (Homo sapiens) (UniProt P11473); experiment: qHTS assay to identify small molecule agonists of the vitamin D receptor (VDR) signaling pathway (AID 743222; calls by dose curve)
In short: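 Tox21 cell reporter format: VDR-bla line, 16 h compound exposure in 5% CO2 at 37C, then fluorescence intensity after 2 h with LiveBLAzer B/G FRET substrate.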

[14] = qHTS assay to identify small molecule agonists of the vitamin D receptor (VDR) signaling pathway - cell viability counter screen (AID 743224); also: nearly all actives have a fitted effect of over 50% in size; also: potency is read from the fitted curve at half-maximal effect
In short: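 CellTiter-Glo viability readout on VDR-bla cells, measured after 16 h of compound treatment at 37C in the same wells.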

[15] = target: Peroxisome proliferator-activated receptor gamma (Homo sapiens) (UniProt P37231); experiment: qHTS assay to identify small molecule antagonists of the peroxisome proliferator-activated receptor gamma (PPARg) signaling pathway (AID 743191; calls by dose curve; also: series mostly up to about 63 µM; nearly all actives have a fitted effect of over 30% in size)
In short: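 GeneBLAzer PPARg UAS-bla HEK293H cells carrying a UAS-driven beta-lactamase reporter were plated at 3000 cells/well, preincubated 5 h at 37C, then given compound for 17 h at 37C; LiveBLAzer B/G FRET substrate was read after 1 h at room temperature.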

[16] = target: Peroxisome proliferator-activated receptor delta (Homo sapiens) (UniProt Q03181); experiment: qHTS assay to identify small molecule agonists of the peroxisome proliferator-activated receptor delta (PPARd) signaling pathway (AID 743212; calls by dose curve)
In short: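 Beta-lactamase reporter read by fluorescence (LiveBLAzer B/G FRET, 2 h, room temperature). Test agents, in DMSO, incubated at 37 C with PPARd-bla HEK293H cells.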

[17] = target: Peroxisome proliferator-activated receptor delta (Homo sapiens) (UniProt Q03181); experiment: qHTS assay to identify small molecule antagonists of the peroxisome proliferator-activated receptor delta (PPARd) signaling pathway (AID 743215; active = well fitted inhibition curve with a large enough effect in the signal ratio in the repeat runs, not every such curve was filed as active; the % refers to the signal ratio;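 also: cells stimulated with agonist L165041 at 300 nM final during compound exposure; series mostly up to about 62 µM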)
In short: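 Here, a reporter line (HEK293H, beta-lactamase under a UAS) measures PPARd signaling. Compounds are tested against agonist L165041 at 300 nM final concentration over 17 h at 37 C, with fluorescence read after substrate.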

[18] = qHTS assay to identify small molecule agonists of the farnesoid-X-receptor (FXR) signaling pathway - cell viability counter screen (AID 743218); also: nearly all actives have a fitted effect of over 45% in size; also: potency is read from the fitted curve at half-maximal effect
In short: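 Quantitative HTS counter screen measuring ATP-based viability via CellTiter-Glo luminescence in HEK 293T cells carrying a UAS-driven beta-lactamase reporter, after 16 h compound exposure at 37 C.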

[19] = target: Vitamin D3 receptor (Homo sapiens) (UniProt P11473); experiment: qHTS assay to identify small molecule antagonists of the vitamin D receptor (VDR) signaling pathway (AID 743223; active = well fitted inhibition curve with a large enough effect in the signal ratio in the repeat runs, not every such curve was filed as active; the % refers to the signal ratio; also: potency is read from the fitted curve at half-maximal effect)
In short: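 Fluorescence from LiveBLAzer B/G FRET substrate, read after 2 h at room temperature, reflects beta-lactamase reporter activity in VDR-bla cells treated 16 h at 37C with compounds and agonist 1alpha,25-dihydroxyvitamin D3 (3 nM final).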

[20] = qHTS assay to identify small molecule antagonists of the peroxisome proliferator-activated receptor delta (PPARd) signaling pathway - cell viability counter screen (AID 743213); also: nearly all actives have a fitted effect of over 50% in size; also: potency is read from the fitted curve at half-maximal effect
In short: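 PPARd-bla HEK293H cells (3000/well) got compound plus 300 nM L165041 agonist for 17 h at 37 C. Viability in the same wells came from CellTiter-Glo luminescence after 30 min at room temperature.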

Measured: Potency

Sequence of Peroxisome proliferator-activated receptor delta (Homo sapiens) (Q03181 whole entry, looked up): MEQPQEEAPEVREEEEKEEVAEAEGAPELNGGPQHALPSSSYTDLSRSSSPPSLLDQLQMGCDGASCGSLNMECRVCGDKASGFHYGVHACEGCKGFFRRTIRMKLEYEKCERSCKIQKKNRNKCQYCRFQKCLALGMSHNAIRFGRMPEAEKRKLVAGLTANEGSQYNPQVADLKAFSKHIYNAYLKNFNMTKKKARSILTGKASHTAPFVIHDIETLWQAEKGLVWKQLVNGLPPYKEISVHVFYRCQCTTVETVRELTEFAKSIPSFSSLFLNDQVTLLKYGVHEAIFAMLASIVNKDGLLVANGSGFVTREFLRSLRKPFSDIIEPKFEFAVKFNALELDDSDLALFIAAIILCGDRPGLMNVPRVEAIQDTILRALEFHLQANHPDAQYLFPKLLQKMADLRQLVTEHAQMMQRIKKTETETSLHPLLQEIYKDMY
Sequence of Aryl hydrocarbon receptor (Homo sapiens) (P35869 whole entry, looked up): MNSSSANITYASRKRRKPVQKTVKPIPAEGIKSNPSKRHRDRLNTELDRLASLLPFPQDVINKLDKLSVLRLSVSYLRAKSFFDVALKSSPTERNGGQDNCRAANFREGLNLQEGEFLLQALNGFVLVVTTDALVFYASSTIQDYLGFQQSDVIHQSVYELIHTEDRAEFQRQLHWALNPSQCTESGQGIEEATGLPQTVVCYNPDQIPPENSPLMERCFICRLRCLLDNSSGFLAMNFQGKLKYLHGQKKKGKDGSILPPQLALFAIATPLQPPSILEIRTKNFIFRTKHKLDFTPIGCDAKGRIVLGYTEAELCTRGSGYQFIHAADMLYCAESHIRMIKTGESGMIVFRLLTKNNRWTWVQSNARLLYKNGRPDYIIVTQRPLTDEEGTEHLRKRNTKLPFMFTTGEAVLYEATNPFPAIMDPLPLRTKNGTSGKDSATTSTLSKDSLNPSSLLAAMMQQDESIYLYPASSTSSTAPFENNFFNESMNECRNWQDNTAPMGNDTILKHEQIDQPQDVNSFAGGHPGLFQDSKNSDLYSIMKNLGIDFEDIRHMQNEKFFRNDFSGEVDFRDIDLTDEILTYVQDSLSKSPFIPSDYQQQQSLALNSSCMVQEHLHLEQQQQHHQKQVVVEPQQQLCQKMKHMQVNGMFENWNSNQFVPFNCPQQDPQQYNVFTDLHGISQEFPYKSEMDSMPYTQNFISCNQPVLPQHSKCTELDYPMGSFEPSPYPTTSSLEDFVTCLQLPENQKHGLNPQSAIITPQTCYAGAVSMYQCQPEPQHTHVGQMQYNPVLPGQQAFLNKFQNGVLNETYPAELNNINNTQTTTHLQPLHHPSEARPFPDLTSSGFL
Sequence of Bile acid receptor (Homo sapiens) (Q96RI1 whole entry, looked up): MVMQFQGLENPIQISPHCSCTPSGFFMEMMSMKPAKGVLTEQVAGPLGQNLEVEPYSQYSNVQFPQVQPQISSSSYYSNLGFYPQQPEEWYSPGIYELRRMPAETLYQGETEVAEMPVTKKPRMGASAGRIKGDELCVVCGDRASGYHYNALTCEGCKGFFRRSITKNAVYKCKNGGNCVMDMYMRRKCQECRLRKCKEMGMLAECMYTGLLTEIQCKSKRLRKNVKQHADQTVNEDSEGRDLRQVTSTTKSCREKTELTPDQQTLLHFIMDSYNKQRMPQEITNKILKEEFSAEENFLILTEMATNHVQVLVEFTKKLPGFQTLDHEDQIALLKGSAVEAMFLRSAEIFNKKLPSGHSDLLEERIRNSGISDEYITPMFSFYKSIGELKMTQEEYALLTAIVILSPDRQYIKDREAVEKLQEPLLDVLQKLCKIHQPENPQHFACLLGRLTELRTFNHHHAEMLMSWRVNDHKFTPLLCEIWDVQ
Sequence of Vitamin D3 receptor (Homo sapiens) (P11473 whole entry, looked up): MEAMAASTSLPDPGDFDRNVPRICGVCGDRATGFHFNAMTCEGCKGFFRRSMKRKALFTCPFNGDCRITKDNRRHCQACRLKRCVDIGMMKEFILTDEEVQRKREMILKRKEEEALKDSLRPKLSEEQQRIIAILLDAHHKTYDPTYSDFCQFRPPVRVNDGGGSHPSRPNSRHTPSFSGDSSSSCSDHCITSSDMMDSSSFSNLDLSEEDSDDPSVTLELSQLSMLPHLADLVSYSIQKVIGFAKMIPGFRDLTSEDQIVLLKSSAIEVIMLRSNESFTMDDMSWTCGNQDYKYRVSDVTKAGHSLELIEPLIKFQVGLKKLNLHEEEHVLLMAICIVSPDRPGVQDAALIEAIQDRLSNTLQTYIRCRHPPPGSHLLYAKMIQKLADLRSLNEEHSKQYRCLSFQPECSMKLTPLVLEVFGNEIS
Sequence of Peroxisome proliferator-activated receptor gamma (Homo sapiens) (P37231 whole entry, looked up): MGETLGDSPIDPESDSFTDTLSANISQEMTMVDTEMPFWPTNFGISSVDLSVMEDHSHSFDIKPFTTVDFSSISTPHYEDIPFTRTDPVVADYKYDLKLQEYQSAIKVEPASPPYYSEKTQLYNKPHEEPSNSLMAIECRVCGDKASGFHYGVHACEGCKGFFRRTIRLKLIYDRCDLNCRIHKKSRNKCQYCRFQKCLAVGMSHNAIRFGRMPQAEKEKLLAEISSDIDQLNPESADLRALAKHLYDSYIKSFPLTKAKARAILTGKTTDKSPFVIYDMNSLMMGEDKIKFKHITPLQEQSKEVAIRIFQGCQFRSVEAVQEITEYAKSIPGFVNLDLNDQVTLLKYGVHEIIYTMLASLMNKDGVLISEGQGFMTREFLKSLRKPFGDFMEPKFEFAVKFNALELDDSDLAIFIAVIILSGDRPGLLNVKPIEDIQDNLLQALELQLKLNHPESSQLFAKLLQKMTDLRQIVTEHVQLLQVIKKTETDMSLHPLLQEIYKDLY

NNCCO
not listed: [15] | [16] | [17] | [18] | [19] | [20]
inactive: all other assays above

CCc1ccccc1N
not listed: [4] | [5] | [10] | [11] | [20]
inactive: all other assays above

c1ccc2sc(SNC3CCCCC3)nc2c1
active: [1] 23.7 µM and 34 µM and 30.6 µM | [5] 9.69 µM | [8] 13.3 µM
not listed: [15] | [17]
inactive: all other assays above

Clc1ccccc1
not listed: [4] | [10] | [11] | [15] | [17] | [19] | [20]
inactive: all other assays above

Nc1c(Br)cc(Br)c2c1C(=O)c1ccccc1C2=O
active: [1] 7.25 µM
not listed: [5] | [7] | [10] | [11] | [14] | [15] | [17] | [18]
inactive: all other assays above

CCOP(=S)(OCC)SCSc1cc(Cl)ccc1Cl
not listed: [10] | [11] | [14] | [15] | [19]
inactive: all other assays above

CC(C)CCCCCCCOC(=O)c1ccccc1C(=O)OCCCCCCCC(C)C
not listed: [4] | [5] | [14] | [16] | [17]
inactive: all other assays above

CCC(C)(C)c1ccc(O)c(C(C)(C)CC)c1
inactive: [1] | [2] | [3] | [5] | [16] | [17] | [13]
active: [4] 24.3 µM and 21.9 µM | [6] 61.1 µM | [9] 19.3 µM and 19.5 µM | [20] 17.2 µM and 38.9 µM | [12] 19.5 µM | [19] 12.2 µM and 17.4 µM | [14] 12.2 µM and 11 µM
inactive and 24.5 µM (active): [18]

Nc1ccccc1C(=O)OCCc1ccccc1
active: [1] 30.6 µM
not listed: [5] | [10] | [11] | [15] | [16] | [17]
inactive: all other assays above

C[C@]12CC[C@H]3[C@@H](CCC4=CC(=O)CC[C@@H]43)[C@@H]1CC[C@@H]2OC(=O)CCc1ccccc1
not listed: [4] | [5] | [10] | [11] | [14]
inactive: all other assays above

CC[N+]1(C)CCCC(OC(=O)C(O)(c2ccccc2)c2ccccc2)C1 (stereo not drawn)
not listed: [4] | [10] | [11] | [13] | [14] | [15]
inactive: all other assays above

C[C@H](N)[C@H](O)c1ccc(O)c(O)c1
not listed: [5] | [10] | [11] | [13] | [15] | [16] | [19] | [20]
inactive: all other assays above

O=C(O)COc1cc(Cl)c(Cl)cc1Cl
not listed: [5] | [15] | [16]
inactive: all other assays above

O=C1c2ccccc2C(=O)N1SC(Cl)(Cl)Cl
active: [4] 2.19 µM | [6] 60.3 µM and 13.7 µM | [9] 38.3 µM and 6.92 µM | [20] 21.6 µM and 5.49 µM | [18] 34.7 µM | [14] 19.2 µM and 6.92 µM
inactive: [1] | [2] | [3] | [11]

CN1CC[C@]23c4c5ccc(O)c4O[C@H]2[C@@H](O)CC[C@H]3[C@H]1C5
not listed: [8] | [10] | [11] | [15] | [16] | [17]
inactive: all other assays above

C=CC(=O)OCC
not listed: [13] | [15] | [19] | [20]
inactive: all other assays above

OC[P+](CO)(CO)CO
active: [5] 12.3 µM and 8.63 µM
55.6 µM (active) and inactive: [14]
not listed: [10] | [11] | [15] | [16] | [17]
inactive: all other assays above

CC1(C)CC(=O)CC(C)(C)N1[O]
not listed: [7] | [14] | [15]
inactive: all other assays above

CC(C)OC(=O)Cc1ccccc1
not listed: [10] | [11] | [15] | [16] | [17]
inactive: all other assays above

Nc1ccc2c(c1)Cc1ccccc1-2
active: [1] 68.2 µM
not listed: [4] | [5] | [9] | [10] | [11] | [16]
inactive: all other assays above

OCCSSCCO
not listed: [5] | [15] | [17] | [19]
inactive: all other assays above

Cc1nc2ccccc2c(=O)n1-c1ccccc1Cl
active: [2] 47.5 µM
not listed: [4] | [5] | [10] | [11] | [16] | [17]
inactive: all other assays above

O=C(O)C(O)C(O)C(=O)O (stereo not drawn)
not listed: [3] | [8] | [13] | [15] | [16] | [17] | [19]
inactive: all other assays above

Cc1ncc(C[n+]2csc(CCO)c2C)c(N)n1
inactive: [1] | [2] | [5] | [6] | [7] | [9] | [20] | [18] | [12] | [13] | [19]

O=C(O)c1cc(I)cc(I)c1I
not listed: [3] | [5] | [7] | [15] | [17] | [19]
inactive: all other assays above
